Targets with a hit are over-represented here; the source holds about 8,800 in all. About 0.5% of all pairs of compound and target were hits. Values without a mark were called inactive.

Experiment in all cases: log2 fold change, soluble protein after heating vs DMSO (PISA); higher = thermal stabilisation; K562 lysate, 10 uM; active = over 0.2 and 3.5 SD of the protein, either way, in both replicates (recomputed)
Compound in one assay: CCCS(=O)(=O)Nc1ccc(F)c(C(=O)c2c[nH]c3ncc(-c4ccc(Cl)cc4)cc23)c1F [vemurafenib]
The method, boiled down:
(§1)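 Following dounce homogenisation of K562 pellets in PBS pH 7.4 with 1 mM MgCl2, crude extract at 1 mg/mL protein was incubated for 30 min with 10 μM compound. Aliquots were then heated for 3 min over 48°C-58°C and pooled, NP-40 was added to 0.5% at 4°C, and soluble protein was recovered as the supernatant at 21,000xg for 90 min. Channel-sum-equalised TMTpro 16plex LC-MS/MS quantified this protein. Each value, from duplicates, is a log-two fold change in thermal stability relative to solvent controls.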

Compound in assay [1]: CCCS(=O)(=O)Nc1ccc(F)c(C(=O)c2c[nH]c3ncc(Cl)cc23)c1F
The gist of the method: as §1

Compound in the next assay: CCN(CCCOc1ccc2c(Nc3cc(CC(=O)Nc4cccc(F)c4)[nH]n3)ncnc2c1)CCOP(=O)(O)O [barasertib]
The gist of the method: as §1

Compound in assay [2]: CC[C@@H]1C(=O)N(C)c2cnc(Nc3ccc(C(=O)NC4CCN(C)CC4)cc3OC)nc2N1C1CCCC1
The method, boiled down:
as §1

Compound in another assay: CC[C@@H]1C(=O)N(C)c2cnc(Nc3ccc(C(=O)N[C@H]4CC[C@H](N5CCN(CC6CC6)CC5)CC4)cc3OC)nc2N1C(C)C [volasertib]
The gist of the method:
as §1

Compound in assay [3]: CCn1c(C(=O)N(C2CC2)C2CC2)cc2c3c(ncn3C)c(Nc3cc(C)n(C)n3)nc21
The gist of the method: as §1

Compound in assay [4]: CCn1cc(-c2ccnc3[nH]c(-c4cccc(CN(C)C)c4)cc23)c(-c2ccc(NC(=O)N(C)C)cc2)n1
The gist of the method: as §1

Compound in assay [5]: CN1CCC(CNc2ccc3ncc(-c4cccc(OC(F)(F)F)c4)n3n2)CC1
The gist of the method:
as §1

Compound in another assay: CN1CCN(CCOc2cc(OC3CCOCC3)c3c(Nc4c(Cl)ccc5c4OCO5)ncnc3c2)CC1 [saracatinib]
The method, boiled down:
as §1

Compound in another assay: CN1CCN(c2nc(C3=C(c4c[nH]c5ccccc45)C(=O)NC3=O)c3ccccc3n2)CC1 [sotrastaurin]
The gist of the method: as §1

Chain of UniProt O00139 (O00139 whole entry, looked up): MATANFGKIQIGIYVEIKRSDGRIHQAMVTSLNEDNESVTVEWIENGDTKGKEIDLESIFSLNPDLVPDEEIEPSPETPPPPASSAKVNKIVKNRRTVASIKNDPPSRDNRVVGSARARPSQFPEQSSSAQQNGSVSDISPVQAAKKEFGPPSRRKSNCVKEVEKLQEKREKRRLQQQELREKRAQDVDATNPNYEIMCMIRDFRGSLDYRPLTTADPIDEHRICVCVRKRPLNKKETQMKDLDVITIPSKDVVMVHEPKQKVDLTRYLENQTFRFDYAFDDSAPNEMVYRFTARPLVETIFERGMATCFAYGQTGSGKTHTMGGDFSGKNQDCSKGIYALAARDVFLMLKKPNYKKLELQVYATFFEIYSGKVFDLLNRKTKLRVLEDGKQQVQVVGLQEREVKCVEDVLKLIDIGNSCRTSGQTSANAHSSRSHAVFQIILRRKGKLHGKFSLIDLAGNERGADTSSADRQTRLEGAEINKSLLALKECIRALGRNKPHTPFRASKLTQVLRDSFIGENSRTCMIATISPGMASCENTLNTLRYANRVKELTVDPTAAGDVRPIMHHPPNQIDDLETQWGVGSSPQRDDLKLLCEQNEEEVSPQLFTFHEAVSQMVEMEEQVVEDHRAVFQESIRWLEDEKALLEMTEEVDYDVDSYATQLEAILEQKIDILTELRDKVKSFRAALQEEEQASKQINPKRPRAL
Chain of UniProt Q14807 (Q14807 whole entry, looked up): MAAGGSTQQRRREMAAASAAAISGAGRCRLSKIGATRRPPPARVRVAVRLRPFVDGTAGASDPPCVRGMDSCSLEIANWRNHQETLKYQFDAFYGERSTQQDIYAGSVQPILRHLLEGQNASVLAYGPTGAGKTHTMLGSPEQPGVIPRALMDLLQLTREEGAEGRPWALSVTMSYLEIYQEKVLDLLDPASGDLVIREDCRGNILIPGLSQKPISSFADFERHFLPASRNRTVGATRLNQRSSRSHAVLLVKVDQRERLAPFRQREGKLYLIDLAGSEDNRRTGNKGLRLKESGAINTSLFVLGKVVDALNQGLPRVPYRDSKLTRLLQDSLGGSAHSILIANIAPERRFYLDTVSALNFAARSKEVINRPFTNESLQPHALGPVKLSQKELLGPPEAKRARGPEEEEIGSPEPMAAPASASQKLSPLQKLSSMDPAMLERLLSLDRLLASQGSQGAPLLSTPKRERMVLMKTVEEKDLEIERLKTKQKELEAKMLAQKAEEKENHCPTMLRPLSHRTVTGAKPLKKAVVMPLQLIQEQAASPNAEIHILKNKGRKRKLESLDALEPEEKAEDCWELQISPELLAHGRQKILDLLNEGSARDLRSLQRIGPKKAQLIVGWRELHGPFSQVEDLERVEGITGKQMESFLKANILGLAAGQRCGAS
Chain of UniProt P45983 (P45983 whole entry, looked up): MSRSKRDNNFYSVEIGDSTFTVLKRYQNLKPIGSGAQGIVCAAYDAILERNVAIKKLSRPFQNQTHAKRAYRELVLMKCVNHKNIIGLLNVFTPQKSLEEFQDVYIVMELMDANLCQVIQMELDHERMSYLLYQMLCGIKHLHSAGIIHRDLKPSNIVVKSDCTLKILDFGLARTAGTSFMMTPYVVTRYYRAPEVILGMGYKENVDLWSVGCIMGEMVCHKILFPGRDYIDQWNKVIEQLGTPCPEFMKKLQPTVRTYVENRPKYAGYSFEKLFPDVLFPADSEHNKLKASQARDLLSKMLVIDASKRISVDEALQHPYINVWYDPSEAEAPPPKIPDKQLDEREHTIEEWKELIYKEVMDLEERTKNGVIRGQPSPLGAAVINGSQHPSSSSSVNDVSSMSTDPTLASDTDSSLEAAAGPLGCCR
Chain of UniProt Q96G25 (Q96G25 whole entry, looked up): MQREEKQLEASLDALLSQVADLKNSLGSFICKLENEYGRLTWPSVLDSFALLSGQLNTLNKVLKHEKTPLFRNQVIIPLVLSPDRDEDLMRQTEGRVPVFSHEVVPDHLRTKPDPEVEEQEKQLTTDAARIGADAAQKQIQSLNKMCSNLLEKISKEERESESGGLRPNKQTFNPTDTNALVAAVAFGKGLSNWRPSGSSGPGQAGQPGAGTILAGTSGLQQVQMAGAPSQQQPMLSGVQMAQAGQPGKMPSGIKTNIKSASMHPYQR
Chain of UniProt Q9GZY8 (Q9GZY8 whole entry, looked up): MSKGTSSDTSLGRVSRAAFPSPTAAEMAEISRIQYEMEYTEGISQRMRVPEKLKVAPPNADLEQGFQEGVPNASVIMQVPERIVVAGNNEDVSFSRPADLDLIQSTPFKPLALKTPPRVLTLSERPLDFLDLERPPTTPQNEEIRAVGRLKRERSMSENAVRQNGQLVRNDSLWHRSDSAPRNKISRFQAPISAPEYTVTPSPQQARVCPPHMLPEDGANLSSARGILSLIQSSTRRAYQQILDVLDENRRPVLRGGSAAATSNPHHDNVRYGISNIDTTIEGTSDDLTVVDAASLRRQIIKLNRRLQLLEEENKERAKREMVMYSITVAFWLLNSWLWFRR
Chain of UniProt Q15031 (Q15031 whole entry, looked up): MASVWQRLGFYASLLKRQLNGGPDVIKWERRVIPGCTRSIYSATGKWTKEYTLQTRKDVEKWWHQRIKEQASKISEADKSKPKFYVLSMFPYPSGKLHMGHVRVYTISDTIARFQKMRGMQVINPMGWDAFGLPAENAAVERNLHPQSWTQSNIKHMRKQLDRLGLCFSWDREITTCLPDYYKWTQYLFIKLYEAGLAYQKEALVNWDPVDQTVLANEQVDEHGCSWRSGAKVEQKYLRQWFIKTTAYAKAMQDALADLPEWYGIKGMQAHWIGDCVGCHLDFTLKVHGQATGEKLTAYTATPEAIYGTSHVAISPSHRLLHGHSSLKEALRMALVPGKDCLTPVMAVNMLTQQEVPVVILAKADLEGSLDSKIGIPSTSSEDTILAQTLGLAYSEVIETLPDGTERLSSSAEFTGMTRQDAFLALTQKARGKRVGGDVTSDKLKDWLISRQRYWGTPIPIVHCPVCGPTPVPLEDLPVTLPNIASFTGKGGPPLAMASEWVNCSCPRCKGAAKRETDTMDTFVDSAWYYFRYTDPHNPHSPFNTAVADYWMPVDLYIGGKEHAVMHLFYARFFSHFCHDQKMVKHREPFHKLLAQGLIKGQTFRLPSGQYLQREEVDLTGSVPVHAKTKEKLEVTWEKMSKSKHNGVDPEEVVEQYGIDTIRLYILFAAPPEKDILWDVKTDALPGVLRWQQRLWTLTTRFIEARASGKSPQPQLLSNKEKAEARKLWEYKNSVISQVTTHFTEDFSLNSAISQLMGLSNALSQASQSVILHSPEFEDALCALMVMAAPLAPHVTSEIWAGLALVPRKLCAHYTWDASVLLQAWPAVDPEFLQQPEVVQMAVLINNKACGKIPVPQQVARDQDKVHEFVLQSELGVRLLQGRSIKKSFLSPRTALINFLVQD
Chain of UniProt Q02750 (Q02750 whole entry, looked up): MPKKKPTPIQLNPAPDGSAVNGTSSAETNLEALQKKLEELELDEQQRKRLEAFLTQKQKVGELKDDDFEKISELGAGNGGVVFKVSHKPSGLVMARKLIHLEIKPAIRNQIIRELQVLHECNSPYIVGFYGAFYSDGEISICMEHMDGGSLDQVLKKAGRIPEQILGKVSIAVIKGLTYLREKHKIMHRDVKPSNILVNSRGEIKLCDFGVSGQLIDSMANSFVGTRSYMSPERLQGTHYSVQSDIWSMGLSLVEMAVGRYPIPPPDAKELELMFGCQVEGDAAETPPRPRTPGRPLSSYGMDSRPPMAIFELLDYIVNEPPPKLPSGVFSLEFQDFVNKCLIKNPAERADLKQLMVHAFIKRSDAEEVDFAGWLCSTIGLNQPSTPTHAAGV
Chain of UniProt O95297 (O95297 whole entry, looked up): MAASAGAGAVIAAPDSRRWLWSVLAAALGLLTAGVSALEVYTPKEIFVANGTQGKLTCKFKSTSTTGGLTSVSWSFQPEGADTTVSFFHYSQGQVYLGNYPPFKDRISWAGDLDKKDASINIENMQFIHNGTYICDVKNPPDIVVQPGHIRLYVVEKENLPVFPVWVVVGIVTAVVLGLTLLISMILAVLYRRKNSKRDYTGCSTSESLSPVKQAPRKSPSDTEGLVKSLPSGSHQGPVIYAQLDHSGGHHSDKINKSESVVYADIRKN
Chain of UniProt Q8IWC1 (Q8IWC1 whole entry, looked up): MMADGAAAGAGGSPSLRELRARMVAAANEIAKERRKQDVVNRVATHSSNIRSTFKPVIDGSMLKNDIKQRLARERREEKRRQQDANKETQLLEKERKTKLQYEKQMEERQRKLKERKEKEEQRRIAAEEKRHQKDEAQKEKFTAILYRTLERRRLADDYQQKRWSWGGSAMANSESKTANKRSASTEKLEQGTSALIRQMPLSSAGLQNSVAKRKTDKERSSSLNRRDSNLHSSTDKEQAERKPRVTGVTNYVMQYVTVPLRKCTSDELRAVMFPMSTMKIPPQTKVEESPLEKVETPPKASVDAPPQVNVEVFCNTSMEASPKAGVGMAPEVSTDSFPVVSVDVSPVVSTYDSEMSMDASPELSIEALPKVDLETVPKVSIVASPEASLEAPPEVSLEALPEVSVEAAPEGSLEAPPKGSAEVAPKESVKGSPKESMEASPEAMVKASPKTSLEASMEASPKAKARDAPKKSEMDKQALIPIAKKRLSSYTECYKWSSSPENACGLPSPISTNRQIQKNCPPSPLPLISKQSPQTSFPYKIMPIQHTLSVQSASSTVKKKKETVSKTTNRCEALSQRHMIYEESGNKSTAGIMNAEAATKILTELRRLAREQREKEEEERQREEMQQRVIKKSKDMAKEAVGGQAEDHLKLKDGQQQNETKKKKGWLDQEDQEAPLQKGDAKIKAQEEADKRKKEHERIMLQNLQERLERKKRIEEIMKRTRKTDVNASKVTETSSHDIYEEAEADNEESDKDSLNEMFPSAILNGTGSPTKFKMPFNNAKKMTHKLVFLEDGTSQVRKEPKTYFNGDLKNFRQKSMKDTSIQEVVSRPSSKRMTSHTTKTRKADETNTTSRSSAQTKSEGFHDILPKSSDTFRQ

Regarding MPZL1 (UniProt O95297), the log2 fold change in the assay with vemurafenib is 0.037; in assay [1], 0.001; with barasertib it was 0.024; in assay [2], 0.057; with volasertib, 0.035; in assay [3], 0.027. Moreover, the log2 fold change was 0.262 (active) in assay [4], -0.052 in assay [5], 0.045 in the assay with saracatinib and -0.022 with sotrastaurin.
As to MED8 isoform 2 (UniProt Q96G25), the log2 fold change is -0.022 with vemurafenib; 0.018 in [1]; 0.081 in the assay with barasertib; -0.051 in assay [2]; -0.003 with volasertib; 0.013 in assay [3]. Also, the log2 fold change is 0.214 in assay [4], -0.092 in assay [5], -0.002 with saracatinib and 0.091 in the assay with sotrastaurin.
Regarding MAD2L1BP isoform 3 (UniProt Q15013), the log2 fold change with vemurafenib was 0.003; in assay [1], 0.009; in the assay with barasertib it was 0.054; in assay [2], -0.076; with volasertib, -0.042; in assay [3] it was 0.022. Moreover, the log2 fold change is 0 in [4], 0.03 in assay [5], 0.021 with saracatinib and 0.01 in the assay with sotrastaurin.
Turning to MRPL15 (UniProt Q9P015), the log2 fold change in the assay with vemurafenib was 0.004; in assay [1], 0.025; with barasertib, -0.04; in [2], 0.024; with volasertib it was -0.018; in [3], -0.062. For the same target, the log2 fold change in [4] is -0.509 (active); in [5] it was 0.174; with saracatinib, -0.07; in the assay with sotrastaurin, 0.023.
As for LARS2 (UniProt Q15031), the log2 fold change was -0.015 with vemurafenib; 0.007 in [1]; 0.077 with barasertib; -0.103 in assay [2]; -0.081 with volasertib; 0.061 in assay [3]. The log2 fold change was 0.024 in assay [4], -0.073 in [5], 0.029 with saracatinib and 0.072 with sotrastaurin.
With MAP7D3 (UniProt Q8IWC1), the log2 fold change was -0.153 with vemurafenib; -0.039 in assay [1]; -0.031 in the assay with barasertib; -0.056 in assay [2]; 0.018 in the assay with volasertib; 0.029 in [3]. The log2 fold change is -0.053 in assay [4], -0.006 in assay [5], -0.019 with saracatinib and -0.024 with sotrastaurin.
LETM1 (UniProt O95202): the log2 fold change in the assay with vemurafenib is 0.029; in assay [1] it was 0.005; with barasertib it was -0.015; in assay [2], -0.012; in the assay with volasertib it was 0.01; in [3], -0.015. The log2 fold change in assay [4] was 0.08; in assay [5], -0.287 (active); in the assay with saracatinib it was -0.002; in the assay with sotrastaurin it was -0.014.
Take KIF22 (UniProt Q14807): the log2 fold change was -0.043 with vemurafenib; -0.049 in assay [1]; 0.009 in the assay with barasertib; 0.088 in assay [2]; 0.075 in the assay with volasertib; -0.189 in [3]. The log2 fold change in [4] is -0.157; in assay [5], 0.308; in the assay with saracatinib it was 0.036; in the assay with sotrastaurin, -0.084.
KIF2A isoform 4 (UniProt O00139): the log2 fold change with vemurafenib is -0.006; in assay [1], 0; with barasertib, -0.014; in assay [2] it was -0.117; in the assay with volasertib it was -0.032; in assay [3] it was 0.042. For the same target, the log2 fold change is -0.013 in [4], 0.009 in assay [5], 0.021 with saracatinib and 0.023 with sotrastaurin.
In the case of MFF isoform 2 (UniProt Q9GZY8), the log2 fold change in the assay with vemurafenib was 0.019; in assay [1], 0.027; with barasertib it was 0.027; in [2], 0.032; with volasertib, -0.014; in assay [3], 0.035. For the same target, the log2 fold change is -0.234 (active) in assay [4], 0.036 in [5], 0.011 with saracatinib and -0.044 with sotrastaurin.
Take LRPPRC (UniProt H7C3W8): the log2 fold change with vemurafenib is 0.566.
Turning to LRPPRC (UniProt P42704), the log2 fold change with vemurafenib was 0.032; in assay [1], 0.024; in the assay with barasertib it was 0.101; in [2] it was -0.141; with volasertib it was -0.072; in assay [3], 0.076. The log2 fold change in [4] was 0.033; in [5] it was -0.087; with saracatinib, 0.045; in the assay with sotrastaurin it was 0.005.
In the case of MAP2K1 (UniProt Q02750), the log2 fold change in the assay with vemurafenib is 0.056; in [1] it was 0.194; with barasertib, 0.022; in assay [2], -0.043; with volasertib, -0.051; in assay [3], -0.057. Further, the log2 fold change was 0.281 in [4], -0.041 in assay [5], 0.032 with saracatinib and 0.015 with sotrastaurin.
For MAPK8 isoform 3 (UniProt P45983), the log2 fold change with vemurafenib was 0.06; in assay [1], 0.022; with barasertib, 0.007; in assay [2] it was -0.123; with volasertib it was -0.02; in [3], -0.005. Moreover, the log2 fold change in assay [4] was 0.013; in assay [5], 0.055; with saracatinib, 0.027; with sotrastaurin, 0.01.
